# Reference: PubChem BioAssay (NCATS)
# Records with an inconclusive call do not appear. A call without a number means that no potency is given here. Activity calls are given as the source filed them. Calls follow the shape of the dose curve; as a rule, active = well fitted cell-killing curve with a large enough effect; inconclusive = small, poorly fitted or top-dose-only effect, or effect the other way; inactive = no such curve, though single readings can be large or run the other way.
# Assay: Viability qHTS for spleen associated tyrosine kinase inhibitor (SYKi) naive MV4-11 cells (AID 1963823); also: nearly all actives have a fitted effect of over 40% in size
# Conditions: MV4-11 AML viability, CellTiter-Glo luminescence, 72 h; series mostly up to 45 µM
# In short: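 Cells: MV4-11, SYK inhibitor naive, 500 per well. Treatment: library compounds, 72 hr, 37 C, 5% CO2. Read-out: CellTiter-Glo luminescence after 10 min RT.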
# Potency is read from the fitted curve at half-maximal effect.
row,SMILES,Potency
1,CC(/C=C/C1(O)C(C)CC(O)CC1(C)C)OC1OC(CO)C(O)C(O)C1O (stereo not given),inactive
2,COC(=O)CC(C)(O)CC(=O)OCc1ccc(O[C@@H]2O[C@H](CO)[C@@H](O)[C@H](O)[C@H]2O)cc1 (stereo not given in full),inactive
3,CN(C/C=C/C#CC(C)(C)C)Cc1cccc2ccccc12,inactive
4,COc1cc([C@@H]2Oc3c(OC)cc(CCCO)cc3[C@@H]2CO[C@@H]2O[C@H](CO)[C@@H](O)[C@H](O)[C@H]2O)ccc1O,inactive
5,C=C1C(=O)OC2CC(C)=C(C(C)CCCO)C(O)C12 (stereo not given),inactive
6,C[C@@H]1CCC2C(C)(C)[C@H](O)[C@H](O)C[C@]2(C)[C@@]12Cc1c(O)cc3c(c1O2)CN(CCCC(=O)O)C3=O (stereo not given in full),inactive
7,CCN(Cc1cccnc1)C(=O)CN(c1ccc(OC)nc1)S(=O)(=O)c1ccccc1C,inactive
8,Cc1cc(-c2nc(-c3ccc(OC(F)(F)F)cc3)no2)nn1Cc1ccnc(N2CCN(C3CC3)CC2)c1,inactive
9,C=C1CC[C@@H]2[C@](C)(CO[C@@H]3O[C@H](CO)[C@@H](O)[C@H](O)[C@H]3O)CCC[C@@]2(C)[C@@H]1CCC1=CCOC1=O,inactive
10,CC(=O)O[C@@]1(C)C[C@@H](O)[C@]2(O)C=CO[C@@H](O[C@@H]3O[C@H](CO)[C@@H](O)[C@H](O)[C@H]3O)[C@@H]21,inactive
11,COc1cc(C2Oc3c(OC)cc(CCCO)cc3C2CO)ccc1O (stereo not given),inactive
12,CC(C)C(NC(=O)c1ccc2ccccc2n1)C(=O)NC(CC(=O)O)C(=O)COc1c(F)cccc1F (stereo not given),inactive
13,O=c1c2ccccc2nc2n1CCC2O (stereo not given),inactive
14,COC(=O)C1=C(C)NC(C)=C(C(=O)OCCN(C)Cc2ccccc2)C1c1cccc([N+](=O)[O-])c1 (stereo not given),11.9 µM (active)
15,O=C(Nc1cnc(Cl)nc1)c1ccc(F)c(F)c1,inactive
16,CC(=O)c1c(C)cc(O)cc1O[C@@H]1O[C@H](CO)[C@@H](O)[C@H](O)[C@H]1O,inactive
17,Cn1sc(=O)n(Cc2ccccc2)c1=O,2.59 µM (active)
18,COc1ccc(C(=O)N(CCC(C)C)Cc2nc(C)c(C)n2Cc2ccccc2C)c(OC)c1,20.6 µM (active)
19,COc1cc(/C=C/C=O)cc(OC)c1O[C@@H]1O[C@H](CO)[C@@H](O)[C@H](O)[C@H]1O,inactive
20,O=C(/C=C/c1ccc(O)cc1)OC[C@H]1O[C@@H](O/C(=C\c2ccccc2)C(=O)O)[C@H](O)[C@@H](O)[C@@H]1O,inactive

row,SMILES,Potency
1,COc1ccc(CN2CCN(CCCSc3cc(C(C)(C)C)c(O)c(C(C)(C)C)c3)CC2)c(OC)c1OC,3.48 µM (active)
2,C[C@H]1[C@H](C)CC[C@]2(C(=O)O)CC[C@]3(C)C(=CCC4[C@@]5(C)C[C@@H](O)[C@H](O)C(C)(C)C5CC[C@]43C)[C@H]12 (stereo not given in full),inactive
3,CC1=CCC2C(C)(CO)CCCC2(C)C1CC12OC1C(O)C(CO)=CC2O (stereo not given),inactive
4,C=C1CC2[C@]3(C)C(=C(O)C(=O)[C@@]2(C)[C@]2(C(=O)OC)C(=O)C(C)OC(=O)[C@@]12C)C(C)(C)C(=O)CC3O (stereo not given in full),inactive
5,O=C(O[C@@H]1O[C@H](CO)[C@@H](O)[C@H](O)[C@H]1O)c1ccccc1,inactive
6,Cc1c(C(=O)Nc2ccc(N3CCC(N4CCOCC4)CC3)c(C#N)c2)cnn1-c1ccc(Cl)cc1,0.116 µM (active)
7,C=C1C[C@]23C[C@H]1CC[C@H]2[C@]1(C)CC[C@H](O)[C@@](C)(C(=O)O)[C@H]1[C@@H]3C(=O)O,inactive
8,COc1cccc(C(=O)N2CCN(C(=O)COc3cccc(C)c3)CC2)c1OC,inactive
9,C=C1C(=O)O[C@@H]2CC(C)=C([C@@H](C)CCCOC(C)=O)[C@@H](O)[C@H]12,inactive
10,CSc1ccc2c(c1)C(N1CCN(C)CC1)Cc1ccccc1S2 (stereo not given),11.9 µM (active)
11,C=C1[C@H]2CCC3[C@]4(C)CCC[C@@](C)(C(=O)O)C4CC[C@]3(C2)[C@H]1OC(C)=O (stereo not given in full),inactive
12,C[n+]1ccc(-c2c3nc(c(-c4cc[n+](C)cc4)c4ccc([nH]4)c(-c4cc[n+](C)cc4)c4nc(c(-c5cc[n+](C)cc5)c5ccc2[nH]5)C=C4)C=C3)cc1,inactive
13,Nc1nc(OC(c2ccc(-c3cccc(F)c3)cc2)C(F)(F)F)cc(-c2ccc(C[C@H](N)C(=O)O)cc2)n1 (stereo not given in full),18.6 µM (active)
14,CCOc1nc(NC(=O)Cc2cc(OC)ccc2OC)cc(N)c1C#N,inactive
15,Cc1ccccc1Sc1ccc(/C=C2\SC(=S)NC2=O)cc1[N+](=O)[O-],inactive
16,CC1=C2C(=O)C=C(CO)C2[C@H]2OC(=O)[C@H](C)[C@@H]2[C@@H](OC(=O)Cc2ccc(O)cc2)C1 (stereo not given in full),inactive
17,COc1ccc(-c2ccccc2)cc1NS(=O)(=O)c1cc(Cl)cc(Cl)c1O,inactive
18,CNC12CC3C[C@@](C)(C1)C[C@](C)(C3)C2,inactive
19,Cc1ccc(Cl)cc1N(CC(=O)Nc1c(F)cccc1F)S(C)(=O)=O,5.17 µM (active)
20,CC(=O)O[C@H](C[C@@H](C)[C@H]1C(=O)[C@H](O)[C@@]2(C)[C@@H]3CCC4C(C)(C)[C@@H](O[C@@H]5OC[C@H](O)[C@H](O)[C@H]5O)CC[C@@]45C[C@@]35CC[C@]12C)[C@@H]1OC1(C)C (stereo not given in full),inactive
